Measured values taken from PubChem BioAssay (NCI).
Compounds without any hit were thinned out: in the full panel of roughly 83,000, 20% have a hit.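 Assay: single dose, 48 h. Readout: percent growth (0 = no net growth; negative = cell death). Active: <10.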 The source made the active and inactive calls.

Test system: ACHN renal
Assay: NCI-60 one-dose screen, 48 h (100 = growth as untreated, 0 = no growth, -100 = all killed)
Details: 10 µM unless noted
Experimental: Growth inhibition of the ACHN human tumor cell line is measured as a screen for anti-cancer activity. Cells are grown in 96 well plates and exposed to the test compound for 48 hours. Compounds are tested at a single concentration, which is 10^-5 M for most compounds. The reported endpoint is percent growth (GI% or GIPRCNT), where numbers from 0 - 100% represent growth inhibition, and numbers from -100% - 0 represent cell death. For example, a value of 40 represents 60% growth inhibition. A value of 0 means no net growth occurred over the course of the experiment. A value of -40 indicates 40% of cells at the beginning of the experiment died by the end of the experiment. A value of -100 means all cells are dead at the end of the experiment.
NCI-60 Human Tumor Cell Lines Screen was performed using the standard one-dose NCI protocol, which is described in more detail at https://dtp.cancer.gov/discovery_development/nci-60/default.htm.
Compounds with GIPRCNT values below 10 were considered active. Activity score was based on GIPRCNT using the following formula: […]
Score is 0 for GIPRCNT values of 100 or above, 50 for GIPRCNT values of 0, and 100 for GIPRCNT values of -100.

| SMILES | growth |
| --- | --- |
| CN(CCNCc1ccccn1)CCNCc1ccccn1 | 0.79% (active) |
| COc1ccc2c(c1)C(=O)/C(=C/c1ccc(OCC(=O)c3ccc(Cl)cc3)cc1)O2 | 98.8% (inactive) |
| O=C(c1ccccc1)[C@H]1[C@@H]2CCCN2[C@]2(C(=O)Nc3ccc(F)cc32)[C@]12C(=O)Nc1ccccc12 | 88.6% (inactive) |
| Cc1ccc2c(c1)Nc1ccc(C)cc1C2(C)C | 112% (inactive) |
| COc1ccc(-c2nn(-c3ccc(NC(=O)Nc4ccc(Cl)c(C(F)(F)F)c4)cc3)cc2-c2ccncc2)cc1Cl | 7.51% (active) |
| Cc1[nH]c2ccc(F)cc2c1CCNC(=O)C1CCN(C(=O)c2ccc(-c3ccccc3)cc2)CC1 | 52.6% (inactive) |
| C=C(C)[C@@H]1C/C=C(\COC(=O)[C@H](OC(C)=O)C(NC(=O)c2ccccc2)c2ccccc2)CC[C@H]2O[C@]2(C)CC/C=C(\C)CC1 (stereo not given in full) | 86.8% [5 µM] (inactive) |
| CCCCCCCC(=O)SCC/C=C/[C@@H]1CC(=O)NCc2nc(cs2)C2=N[C@@](C)(CS2)C(=O)N[C@@H](C(C)C)C(=O)N1 | 7.25% (active) |
| C=C1C(=O)O[C@H]2[C@H]1CC/C(COC(=O)c1ccc3ccccc3c1)=C\CC[C@@]1(C)O[C@@H]21 | -100% (active) |
| COc1cc(/C=C\c2cc(/C=C\c3ccc(O)c(OC)c3)n(C(=O)CNc3ccccc3OC)n2)ccc1O | 45.3% (inactive) |
| Cc1cc(N2CCOCC2)nc(N(CCNc2ccnc3cc(Cl)ccc23)Cc2ccco2)n1 | 27% (inactive) |
| O=C(Nc1ccc(-n2ccc3c(NC(=O)c4ccccc4)nccc32)cc1)Nc1ccc(Cl)c(Cl)c1 | 2.67% (active) |
| CCOC(=O)C1CN(Cc2ccccc2)C(=O)C1=O (stereo not given) | 104% (inactive) |
| OCCOCC(F)(F)F | 108% (inactive) |
| COc1ccc(/C=N/C2=NNC(C)(c3ccccc3O)N2C(Cc2c[nH]c3ccccc23)C(=O)O)cc1 (stereo not given) | 46.5% (inactive) |
| C/C(=N\N=C1/SCC(=O)N1c1ccccc1)c1ccco1 | 106% (inactive) |
| C=CCn1c(SCC(=O)Nc2ccc(/C(C)=N\O)cc2)nnc1-c1cc(-c2ccc(OC)cc2)nc2ccccc12 | 28.9% (inactive) |
| CS(=O)(=O)Nc1cccc(-c2ccc3ncnc(Nc4cncc(Cl)c4)c3c2)c1 | 25.6% (inactive) |
| O=C(NCCNc1nccc(-c2c(-c3cccc(O)c3)nc3sccn23)n1)c1ccccc1O | 46.1% (inactive) |
| C=C1C(=O)O[C@H]2[C@H]1CC/C(CNC(=O)/C1=C/CC[C@@]3(C)O[C@H]3[C@H]3OC(=O)C(=C)[C@@H]3CC1)=C\CC[C@@]1(C)O[C@@H]21 | 97.6% (inactive) |

| SMILES | growth |
| --- | --- |
| COc1cc(NC(=O)c2cc(OC)c3ccn(C)c3c2)cc2c1C[C@]1(C)CC[C@@H](O)C(C)(C)[C@H]1O2 | 36.6% (inactive) |
| COc1ccc(-c2nn(-c3ccc(NC(=O)c4cc(Cl)cc(Cl)c4)cc3)cc2-c2ccncc2)cc1Cl | 63.6% (inactive) |
| NC(=O)C1=C[C@H]2[C@H]3C=C[C@@]2(O)C(=O)O[C@@H]3O1 | 44% (inactive) |
| CC(C(=O)O)N1C(N)=NNC1c1ccccc1O (stereo not given) | 87.3% (inactive) |
| O=C(Cn1c2ccccc2c2ccncc21)N/N=C\c1ccc2ccccc2c1 | 4.98% (active) |
| CCn1c(SCC(=O)c2ccc(Br)cc2)nnc1-c1cc2c([nH]c3ccccc32)c(-c2cccc(O)c2)n1 | 60.5% (inactive) |
| CCC1S/C(=N\N=C(/C)c2ccco2)N(c2ccccc2)C1=O (stereo not given) | 110% (inactive) |
| CN(C)c1ncc(C#Cc2c(F)cccc2F)c2ccccc12 | 96.3% (inactive) |
| CCCN1C(=O)CSC1=Nc1ccc2cc3ccc(N=C4SCC(=O)N4CCC)cc3nc2c1 | 36.4% (inactive) |
| CC(C)(C)OC(=O)N1CCN(CCn2cc(C(F)(F)F)c3c(Cl)ncnc32)CC1 | 96.6% (inactive) |
| CCOC(=O)CSc1nnc(-c2cc3c([nH]c4ccccc43)c(-c3cccc(O)c3)n2)n1-c1ccc(C)cc1 | 50.4% (inactive) |
| COc1cc(C(=O)N2CCN(C(=O)c3cc(OC)c(OCc4ccccc4)cc3N)CC2)c(N)cc1OCc1ccccc1 | 159% (inactive) |
| CCOc1cccc(Nc2nc(N)nc3[nH]c4ccc(O)cc4c23)c1 | 40.8% (inactive) |
| CS(=O)(=O)Nc1cccc(-c2ccc3ncnc(Nc4ccc(F)c(Cl)c4)c3c2)c1 | 22.3% (inactive) |
| O=C(Nc1cccc(-n2ccc3c(NC(=O)c4ccccc4)nccc32)c1)c1cc(N2CCOCC2)cc(C(F)(F)F)c1 | 6% (active) |
| Nc1ncnc2c1c(-c1ccc(Oc3ccccc3)cc1)nn2C[C@H]1SSC[C@H]1O | 10.3% (inactive) |
| O=[N+]([O-])c1ccccc1NC1c2ccccc2Oc2ccccc21 | 71.2% (inactive) |
| C/C(=N/NC(=O)Cn1c2ccccc2c2ccncc21)c1cccs1 | 103% (inactive) |
| O=S(=O)(Nc1cccc2cc(OS(=O)(=O)c3ccccc3)ccc12)c1ccccc1 | 85.1% (inactive) |
| CCc1ccc(C2=C/C(=C/c3ccc(Cl)cc3)C(=O)N2CCc2ccc(S(N)(=O)=O)cc2)cc1 | 14.9% (inactive) |
